“And” between values parts separate entries of the source, which are not always exact repeats. Identical values can stand only once. In all, about 5,500 compounds went through this assay and about 2,000 (36%) were called active. About 18% were inconclusive and are not listed. Rule as the data show it: active = normalized growth mostly below about 0.91 (no sharp cut-off); inconclusive = no clear call, values can overlap the other calls; inactive = mostly above about 0.92. The list shows a part of the results.
Assay: chemical genetic growth profiling, strain panel (AID 1159580);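 also: tested at 20 µM; growth read once vehicle control cultures reached saturation at 30 °C; 1 = growth at the plate median or of vehicle wells; lower values mean less growth of the strain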
Conditions: S. cerevisiae deletion strains, growth OD
[1] = locus YHR030C, strain SLT2, active compounds read low
[2] = locus YHR079C, strain IRE1, active compounds read low
[3] = locus YJL095W, strain BCK1, active compounds read low
[4] = locus YJR066W, strain TOR1, active compounds read low
[5] = locus YLR113W, strain HOG1, active compounds read low
[6] = locus YNL183C, strain NPR1, active compounds read low
[7] = locus YOR231W, strain MKK1, active compounds read low
[8] = locus YPL256C, strain CLN2, active compounds read low

Measured: normalized growth

CC(=O)Oc1cc(C)c2c(c1C=O)Oc1c(c(C)c(OC(C)=O)c3c1C(OC(C)=O)OC3=O)OC2=O (stereo not drawn)
active: [5] 0.821
inactive: [1] 0.877 | [2] 0.883 | [3] 0.905 | [4] 0.857 | [6] 0.853 | [7] 0.876 | [8] 0.829

CC(=O)Oc1cc(C)c2c(c1C(OC(C)=O)OC(C)=O)Oc1c(c(C)c(OC(C)=O)c3c1C(OC(C)=O)OC3=O)OC2=O (stereo not drawn)
inactive: locus YAL013W, strain DEP1, active compounds read low 0.98 | locus YBR021W, strain FUR4, active compounds read low 1.01 | locus YBR229C, strain ROT2, active compounds read low 0.989 | locus YCL029C, strain bik1, active compounds read low 0.98 | locus YDL035C, strain GPR1, active compounds read low 1.03 | locus YDL074C, strain BRE1, active compounds read low 0.998 | locus YDL101C, strain DUN1, active compounds read low 0.983 | locus YDL134C, strain PPH21, active compounds read low 0.983 | locus YDL185W, strain tfp1, active compounds read low 0.965 | locus YDL192W, strain arf1, active compounds read low 1.01 | locus YDR101C, strain arx1, active compounds read low 1.03 | locus YDR162C, strain NBP2, active compounds read low 0.998 | locus YDR318W, strain mcm21, active compounds read low 0.98 | locus YDR388W, active compounds read low 0.982 | locus YDR502C, strain sam2, active compounds read low 0.968 | locus YEL061C, strain CIN8, active compounds read low 0.985 | locus YER110C, active compounds read low 0.97 | locus YER155C, strain BEM2, active compounds read low 1.01 | locus YER167W, strain BCK2, active compounds read low 0.995 | locus YGL078C, strain dbp3, active compounds read low 0.973 | locus YGL086W, strain mad1, active compounds read low 0.995 | locus YGL248W, strain PDE1, active compounds read low 0.967 | locus YGR135W, strain pre9, active compounds read low 0.952 | locus YGR252W, strain gcn5, active compounds read low 1.06 | [1] 0.952 | locus YHR079C, strain IRE1 (second series), active compounds read low 0.983 | [2] 0.93 | locus YHR094C, strain hxt1, active compounds read low 0.978 | locus YHR129C, strain ARP1, active compounds read low 0.983 | locus YHR200W, strain rpn10, active compounds read low 0.988 | locus YIL066C, strain RNR3, active compounds read low 0.983 | locus YIL073C, strain SPO22, active compounds read low 1.02 | locus YIL125W, strain kgd1, active compounds read low 0.978 | locus YIR030C, strain dcg1, active compounds read low 0.964 | [3] 0.988 and 0.963 | locus YJL134W, strain LCB3, active compounds read low 0.985 | locus YJL168C, strain set2, active compounds read low 0.991 | locus YJL187C, strain SWE1 (second series), active compounds read low 0.961 | [4] 0.889 | locus YKL009W, strain mrt4, active compounds read low 1 | locus YKL068W, active compounds read low 0.969 | locus YKL085W, strain MDH1 (second series), active compounds read low 0.97 | locus YKL085W, strain MDH1, active compounds read low 0.97 | locus YKR001C, strain vps1, active compounds read low 1 | locus YLR039C, strain RIC1, active compounds read low 0.943 | locus YLR058C, strain SHM2, active compounds read low 0.993 | locus YLR102C, strain apc9, active compounds read low 0.974 | locus YLR268W, strain sec22, active compounds read low 1.01 | locus YLR342W, strain FKS1 (second series), active compounds read low 1.06 | locus YLR371W, strain rom2, active compounds read low 0.998 | locus YLR418C, strain cdc73, active compounds read low 0.989 | locus YML016C, strain PPZ1, active compounds read low 0.971 | locus YML032C, strain rad52, active compounds read low 0.997 | locus YML124C, strain tub3, active compounds read low 0.968 | locus YMR078C, strain ctf18, active compounds read low 0.978 | locus YMR223W, strain ubp8, active compounds read low 0.989 | locus YMR263W, strain SAP30, active compounds read low 0.982 | locus YMR307W, strain GAS1, active compounds read low 1.02 | locus YNL067W, strain RPL9B, active compounds read low 0.983 | locus YNL128W, strain TEP1, active compounds read low 0.99 | [6] 0.911 | locus YNL233W, strain BNI4, active compounds read low 0.973 | locus YNL250W, strain rad50, active compounds read low 0.921 | locus YNL271C, strain bni1, active compounds read low 0.968 | locus YNL298W, strain CLA4, active compounds read low 0.967 | locus YNL307C, strain MCK1, active compounds read low 0.974 | locus YNR052C, strain pop2, active compounds read low 0.961 | locus YOL012C, strain htz1 0.831 | locus YOL147C, strain pex11, active compounds read low 0.99 | locus YOR061W, strain CKA2, active compounds read low 0.982 | locus YOR069W, strain VPS5, active compounds read low 0.974 | locus YOR136W, strain idh2, active compounds read low 1 | locus YOR144C, strain elg1, active compounds read low 0.978 | locus YOR184W, strain ser1, active compounds read low 1.05 | [7] 0.942 | locus YOR316C, strain cot1, active compounds read low 0.978 | locus YPL055C, strain LGE1, active compounds read low 1.05 | locus YPL241C, strain CIN2, active compounds read low 0.989 | [8] 0.892 | locus YPR119W, strain clb2, active compounds read low 0.981 | locus YPR141C, strain kar3, active compounds read low 0.956 | locus YPR163C, strain tif3, active compounds read low 0.974 | locus YPR167C, strain met16, active compounds read low 0.979 | strain wtn01, active compounds read low 1.04
active: [5] 0.832
